The list is not random: actives were taken first. Their share in the collection is about 3.3%.
PNC assembly inh: perinucleolar compartment assembly inhibition. PC3M PTB-GFP, PNC prevalence imaging, 16 h; stronger effect = lower value. activity change (PNC), negative = inhibition, % at 10 µM. 140,000 tested, 3.1% active. AID 2417;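 active means readout at or below -70, meaning at least 70% loss of cells showing the perinucleolar compartment, a nuclear body marking cancer cells; inconclusive means readout between -30 and a set limit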;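 further: plate controls were DMSO wells for no effect and camptothecin positive control wells for full effect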
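Compounds are pinned in duplicate onto adhered PC3M cells stably expressing GFP-tagged PTB and incubated 16 h at 37 C. Cells are then fixed, nuclei stained with Hoechst, and PNC-positive cells counted.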
HTT ATP protect: protects HTT-Q103 PC12 cells, measured by ATP; 230,000 tested, 0.14% active; AID 1471; Potency, µM (series often up to 56.4 µM), for inactives: cytoprotection (ATP increase), usual class: activators; PC12 HTT-Q103 induced, cytoprotection, ATP luminescence, 40 h; further: potency means the concentration at half of the fitted maximal effect; % of control where 0% means no effect; nearly all actives have a fitted effect of over 45% in size
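Cells were plated at 1500 per well in phenol red-free DMEM with 5% equine and 5% calf serum. Tebufenozide (100 nM final) and compounds were added, then ATPlite reagent, and luminescence was read.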
ALOX12 inhib: blocks human 12-lipoxygenase activity. P18054. purified 12-hLO, xylenol orange hydroperoxide absorbance. Potency, µM (series often up to 57.1 µM), for the others: at the top dose activity change, negative = inhibition, usual class: inhibitors. 150,000 tested, 0.12% active; further: potency means the concentration at half of the fitted maximal effect; on the % scale 0 is the no-effect control and ±100 the full control effect; nearly all actives have a fitted effect of over 55% in size
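Hydroperoxide output read as Fe(III)-xylenol orange absorbance, 573-to-405 nm ratio, after 30 min reaction with 40 uM arachidonic acid. Enzyme: 150 nM purified human 12hLO, 15 min compound preincubation; 25 mM Hepes pH 7.0, room temperature.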
NPSR antag: antagonists of human neuropeptide S receptor cAMP signaling; CHO-NPSR cells, cAMP TR-FRET, antagonist mode; Potency, µM (series often up to 38.3 µM), inactives show top-dose activity change, negative = inhibition, hits mostly inhibitors; 220,000 tested, 1% active; AID 1461; further: potency means the concentration at half of the fitted maximal effect; on the % scale 0 is the no-effect control and ±100 the full control effect; nearly all actives have a fitted effect of over 50% in size
Target sequence (Q6W5P4 whole entry, looked up): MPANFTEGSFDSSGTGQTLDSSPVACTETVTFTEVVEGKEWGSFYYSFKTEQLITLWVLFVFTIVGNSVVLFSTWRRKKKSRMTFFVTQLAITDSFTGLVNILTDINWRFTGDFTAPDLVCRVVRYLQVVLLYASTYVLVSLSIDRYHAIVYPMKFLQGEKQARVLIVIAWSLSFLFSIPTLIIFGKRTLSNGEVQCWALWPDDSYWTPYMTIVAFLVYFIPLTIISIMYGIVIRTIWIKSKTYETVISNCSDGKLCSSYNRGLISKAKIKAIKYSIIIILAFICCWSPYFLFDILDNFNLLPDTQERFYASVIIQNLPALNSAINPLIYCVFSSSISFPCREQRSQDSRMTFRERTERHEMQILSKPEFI
HttQ103 aggreg: inhibitors of mutant huntingtin aggregate formation in PC12 cells. PC12 HttQ103-GFP aggregates, Acumen cytometry, 40 h. Potency, µM (titrated, usually from 46.1 µM), without a hit: top-dose activity change, negative = inhibition, hits mostly inhibitors. 220,000 tested, 1.1% active. AID 1688; further: potency means the concentration at half of the fitted maximal effect; on the % scale 0 is the no-effect control and ±100 the full control effect; nearly all actives have a fitted effect of over 60% in size
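Compounds (qHTS titration) were added to PC12 cells expressing an ecdysone-driven HTT exon 1 Q103–GFP fusion after induction with 100 nM tebufenozide. Aggregate formation was measured as GFP objects in cell lysates.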
IMPase inh: membrane-permeable compound that blocks inositol monophosphatase; P97697; CHO-M1 cells, IP1 accumulation, HTRF TR-FRET ratio; inhibition (IP1 accumulation), % at 46.1 µM; 120,000 tested, under 10 active; AID 901; active means well fitted curve in the direction sought with a large enough effect in the signal ratio, not every such curve was filed as active; inconclusive means small, poorly fitted or top-dose-only effect, or a change in a side signal; inactive means no such curve, though single readings can be large or run the other way; the % refers to the signal ratio;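 further: cells stimulated with carbachol in lithium chloride buffer; plate controls were DMSO basal wells for no effect and reference inhibitor wells for full effect; higher means more IMPase inhibition seen as more IP1 and lower FRET ratio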
Target sequence (P97697 whole entry, looked up): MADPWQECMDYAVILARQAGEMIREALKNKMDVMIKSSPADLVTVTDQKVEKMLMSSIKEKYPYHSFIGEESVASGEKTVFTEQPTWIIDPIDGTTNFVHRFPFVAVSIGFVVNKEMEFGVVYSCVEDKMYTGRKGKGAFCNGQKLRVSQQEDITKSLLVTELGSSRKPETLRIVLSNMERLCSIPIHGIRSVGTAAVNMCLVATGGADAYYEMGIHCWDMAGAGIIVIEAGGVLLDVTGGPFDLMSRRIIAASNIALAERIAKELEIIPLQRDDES
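CHO-M1 cells (CHO stably expressing M1 receptor), compound up to 46 uM final, stimulated with carbachol (50 uM as added) in buffer with 50mM LiCl, pH 7.4, 30 min at 37C. Cytosolic IP1 read by TR-FRET; AC50 from Hill fits.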
The depositor's hits bear a star; ? = inconclusive; . = no result given; ! = a repeat was not active; [ ] = remark or other dose. Unless noted, the call rests on the fitted dose curve; in most records, active means well fitted curve in the direction sought with a large enough effect; inconclusive means small, poorly fitted or top-dose-only effect, or another doubt; inactive means no such curve, though single readings can be large; an effect the other way counts as inactive or inconclusive.

SMILES	PNC assembly inh	HTT ATP protect	ALOX12 inhib	NPSR antag	HttQ103 aggreg	IMPase inh
O=C(c1nc(SCc2ccc([N+](=O)[O-])cc2)n2ccccc12)C(F)(F)F	.	-4%[10 µM]	.	29%	13%[9.22 µM]	.
COC(=O)c1ccc(NC(=O)CN2C(=O)c3cccc4cccc2c34)cc1	.	.	.	.	.	12
CCOCCCNC(=O)C(c1ccc(OC)cc1)N(Cc1cccs1)C(=O)c1ccccn1 (stereo not drawn)	.	-16%	.	19%	5%	.
COc1ccc(N2C(=O)CC(Sc3nnc(-c4ccccc4)o3)C2=O)cc1 (stereo not drawn)	?	-150%	-10%	?	25µM*	?
C/C(=N\N1CCN(Cc2ccc(Cl)cc2)CC1)c1ccc([N+](=O)[O-])cc1	.	30%[10 µM]	.	38%	0%[9.22 µM]	.
CC1CCCCC1NC(=O)c1cncc(Br)c1 (stereo not drawn)	-81*	21%[10 µM]	3%	-6%[46.1 µM]	-32%	6
Cc1oc2c(c1C(=O)Nc1cccc3ccccc13)CCCC2	21	2%[10 µM]	5%	?	-12%	17
Cc1ccc(S(=O)(=O)NCCOc2nc(N(C)C)nc(N3CCOCC3)n2)cc1	-93*	-2%	-6%	-1%[46.1 µM]	18%	3
O=C(Nc1ccccc1)Nc1cccc(C(F)(F)F)c1	.	-80%	.	-16%	22µM*	.
Cc1occc1C(=O)N1CCN(c2ccc(Cl)c(Cl)c2)CC1	37	6%[10 µM]	2%	-17%[46.1 µM]	11µM*	-4
NS(=O)(=O)c1ccc(NC2=CC(c3ccc([N+](=O)[O-])cc3)N(c3ccc(S(N)(=O)=O)cc3)C2=O)cc1 (stereo not drawn)	.	-6%[10 µM]	.	-4%	-25%[9.22 µM]	.
CN(CC(=O)Nc1ccc(C#N)cc1)Cc1ccc(Cl)cc1	31	16%[10 µM]	-12%	8%[7.67 µM]	-21%	9
CC(=O)NC(Cc1c[nH]c2ccccc12)C(=O)OCC(=O)Nc1cc(C)on1 (stereo not drawn)	-92*	24%[10 µM]	0%	-4%[46.1 µM]	15%	5[1.84 µM]
Cc1ccc(-n2c(=S)[nH]c3sc4c(c3c2=O)CCC4)cc1	.	.	.	7.9µM*	.	.
Cc1ncc(CO)c(/C=N/NC(=O)c2cc(Br)ccc2O)c1O	.	-132%	.	-18%	?	.
CCCOC(=O)CSC1=C(C#N)C(c2ccccc2OC)C(C#N)C(=O)N1 (stereo not drawn)	-97*	-19%	-19%	-4%[46.1 µM]	?	-9
COc1ccc(C2C(C(C)=O)=C(O)C(=O)N2c2cccnc2)c(OC)c1 (stereo not drawn)	?	-15%[0.074 µM]	5%	?	-9%	-6
Brc1ccccc1-c1nnc2sc(-c3ccc4c(c3)OCCO4)nn12	-5	-72%	-11%	-22%[46.1 µM]	25µM*	16
CCOc1ccccc1N(CC(=O)Nc1ccc2c(c1)OCCO2)S(C)(=O)=O	-125*	-12%	-6%	-3%[46.1 µM]	3%	-8
Cc1ccc(C(=O)NCCc2ccncc2)cc1	-13	-47%	5%	-7%[46.1 µM]	-2%	-2
Cc1cc(C)cc(Oc2c(C(F)(F)F)oc3c(CN4CCCC(C)C4)c(O)ccc3c2=O)c1 (stereo not drawn)	.	.	.	.	.	-3
O=C(Nc1nc(-c2ccccc2)c(C(=O)c2ccccc2)s1)c1ccc(S(=O)(=O)N2CCCC2)cc1	-1	-12%[10 µM]	0%	6.3µM*	?	-3
COc1cccc(Cn2c(=O)c(CCc3ccccc3)nc3cncnc32)c1	.	17%	.	.	.	.
Cc1ccc(C)c(NC(=S)NNC(=O)c2csc(C)c2C)c1	?	17%[0.074 µM]	0%	4%	-2%	.
COP(=O)(OC)OC(c1ccc(Cl)cc1)P(=O)(OC)OC (stereo not drawn)	.	?	-1%	.	-16%	.
SMILES	PNC assembly inh	HTT ATP protect	ALOX12 inhib	NPSR antag	HttQ103 aggreg	IMPase inh
Cc1cccc(NC(=O)CSc2ncnc3c2oc2ccccc23)c1	2	-51%	-4%	?	-5%	-6
Cc1ccccc1C(=O)NNC(=S)Nc1cccc(C(F)(F)F)c1	-112*	.	-4%	9%	19%	.
O=C(c1ccc2ccccc2n1)N1CCN(c2ccccc2O)CC1	-96*	-6%	-7%	-14%[46.1 µM]	8%	-3
C(=N\N1CCN(Cc2ccccc2)CC1)/c1ccccc1	.	15%[10 µM]	.	2%	3%[9.22 µM]	.
O=C(NCc1ccco1)C12CN(Cc3ccccc3)CC1C(c1cccc([N+](=O)[O-])c1)=NO2 (stereo not drawn)	-86*	-17%	-2%	-22%[46.1 µM]	-1%	3
CCOC(=O)c1nn(-c2cccc(OC)c2)c2nc(CC)c(C#N)c(=O)n12	-109*	.	0%	-13%	-2%	.
COc1ccc(CCNC(=O)c2ccc(Cl)c(S(=O)(=O)N(C)c3ccccc3)c2)cc1	-89*	0%[10 µM]	0%	-36%	-3%	.
CC(=O)NC1C(O)C[C@@](O)(C(=O)O)OC1[C@@H](O)C(O)CO (stereo partly drawn)	.	.	3%	.	.	.
CN1/C(=C\C(=O)Nc2ccc(Br)cc2)C(C)(C)c2ccccc21	-8	-1%[10 µM]	-3%	0%	-11%	.
CCC1(c2ccccc2)C(=O)NCNC1=O	-22	1.4µM*!	-3%	0%	-9%	-3
O=C(Nc1nc(-c2ccccn2)cs1)c1ccc(Br)s1	50	-51%	-2%	-26%[46.1 µM]	1.3µM*	-3
C/C(=N\NC(=O)c1ccncc1)C12CC3CC(CC(C3)C1)C2	-118*	.	-2%	14%	12%	.
CCn1c2ccccc2c2cc(NC(=O)c3cc(OC)c(OC)c(OC)c3)ccc21	?	-89%	-11%	26%[46.1 µM]	?	5
Cn1nc(C(C)(C)C)cc1C(=O)NCc1ccc(N2CCCC2=O)cc1	-10	21%[10 µM]	-3%	-10%[46.1 µM]	1.8µM*	-4
N#CC(c1ccc(Cl)cc1)c1ccc2c(C(F)(F)F)cc(C(F)(F)F)nc2n1 (stereo not drawn)	13	-44%	-3%	6.3µM*	?	31
O=C(N/N=C/c1ccc(N2CCOCC2)o1)c1cccc(C(F)(F)F)c1	-100*	8%[10 µM]	-2%	?	10%	-1
O=C(CSc1nnc2ccccn12)N1CCc2ccccc21	.	-35%	.	2%	-5%	.
C[C@H]1Cc2c(-c3ccccc3)nc3c(c2CO1)CN(C(=O)NCc1ccco1)CC3	.	-3%[10 µM]	-1%[11.4 µM]	.	.	.
CCOc1ccc(N(CC(=O)Nc2cccc(OC)c2)S(=O)(=O)c2c(C)noc2C)cc1	?	-8%[10 µM]	-7%	-15%[46.1 µM]	-29%	?
Cc1cc(OCc2cccc(Cl)c2)c(C)cc1CN1CCOCC1	.	1.1µM*	.	36%	?	.
COc1ccc(N2CC(C(=O)Nc3ccc(N4CCOCC4)cc3)CC2=O)cc1 (stereo not drawn)	-113*	-1%[10 µM]	6%	-14%[46.1 µM]	21%	-6
CCOc1ccc(OCC)c(NS(=O)(=O)c2ccc3c(c2)CCN3C(=O)C2CCC2)c1	-85*	-1%	-2%	-12%[46.1 µM]	-4%	-2

Bioassay records (PubChem)
